Data on 8 molecules can be found in PubChem BioAssay.

Test [1] addresses Albumin (Bos taurus) (UniProt P02769). The test is described as follows: compounds binding labelled BSA control protein – biochemical, small-molecule microarray, Alexa647 label, 635/667 nm fluorescence, artefact control for SMM control protein annotation, profiling panel (AID 1118).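 Also: score merges 667 nm emission intensity and signal-to-noise per printed compound spot.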 The conditions noted are these: BSA-A647 binding, fluorescence 635 nm, higher = more signal.
Test [2] in a line: probe aXIP binding to arrayed compounds – biochemical, NeuroSMM set, 635/667 nm fluorescence, primary screen (AID 1119).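 Also: probe is the protein aXip251-270 applied at 1 µg/mL to compound-printed slides; binding of probe to printed compounds measured as 667 nm fluorescence plus signal to noise.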 The conditions noted are these: small-molecule microarray, higher = more signal, called active from +8 up or from −8 down.
Test [3] in a line: probe aNOTCH3 binding on compound microarray – biochemical, small-molecule microarray, 635/667 nm fluorescence, primary screen (AID 1120).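 Also: probe is a biotin-tagged antibody raised against NOTCH3 rather than NOTCH3 protein; score merges spot fluorescence near 667 nm with spot signal to noise.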 The conditions noted are these: higher = more signal.
The nature of test [4]: probe aNOTCH2 binding on compound microarray – biochemical, small-molecule microarray, 635/667 nm fluorescence, primary screen (AID 1121).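 Also: score merges feature fluorescence read at 667 nm with its signal to noise.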 The conditions noted are these: higher = more signal.
The target in test [5] is Carbonic anhydrase 2 (Homo sapiens) (UniProt P00918). Put plainly: compounds binding carbonic anhydrase 2 – biochemical, small-molecule microarray, Alexa647-labelled CAII, profiling panel (AID 1122). The conditions noted are these: CAII-A647 binding fluorescence, higher = more signal.
A short description of test [6]: COS7 lysate on small-molecule microarray, probe aHis, 635 nm (AID 1123).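 Also: z-score combines 667nm fluorescence intensity with signal-to-noise per printed compound spot.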 The conditions noted are these: COS7 cell lysate, fluorescence, higher = more signal.
A short description of test [7]: probe aLAP1 signal on lysate-treated microarray – cell lysate, small-molecule microarray, COS7 lysate, primary screen (AID 1124).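 Also: lysate comes from COS7 cells expressing LAP1 and is applied at 0.3 µg/mL; score merges spot fluorescence near 667 nm with signal-to-noise over triplicate slides.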 The conditions noted are these: probe aLAP1, fluorescence, higher = more signal.
For test [8], the system named is Sam68 (KHDRBS1). The test is described as follows: compounds binding KHDRBS1 protein – biochemical, small-molecule microarray, 635 nm fluorescence, primary screen (AID 1125).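 Also: score merges 667 nm channel intensity with signal to noise over triplicate slides.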 The conditions noted are these: higher = more signal.
Test [9] has as its system Chordin-like protein 2 (CHRDL2). Put plainly: compounds binding chordin-like 2 – biochemical, small-molecule microarray, 635 nm fluorescence, primary screen (AID 1126).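 Also: printed compound slides probed with Chrdl2 protein at 4 µg/mL for 1 h at 4 C; score merges 667 nm emission intensity with signal to noise over three replicate slides.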 The conditions noted are these: fluorescence 635 nm, higher = more signal.
The target in test [10] is Concanavalin-A (Canavalia ensiformis) (UniProt P02866). The test is described as follows: compounds binding concanavalin A lectin – biochemical, small-molecule microarray, Alexa647 label, 635 nm, artefact control for SMM control protein annotation, primary screen (AID 1127).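 Also: z combines 667 nm emission intensity with signal-to-noise across three replicate slides.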 The conditions noted are these: ConA-A647 binding fluorescence, higher = more signal.
Sequence of Concanavalin-A (Canavalia ensiformis) (P02866 whole entry, looked up): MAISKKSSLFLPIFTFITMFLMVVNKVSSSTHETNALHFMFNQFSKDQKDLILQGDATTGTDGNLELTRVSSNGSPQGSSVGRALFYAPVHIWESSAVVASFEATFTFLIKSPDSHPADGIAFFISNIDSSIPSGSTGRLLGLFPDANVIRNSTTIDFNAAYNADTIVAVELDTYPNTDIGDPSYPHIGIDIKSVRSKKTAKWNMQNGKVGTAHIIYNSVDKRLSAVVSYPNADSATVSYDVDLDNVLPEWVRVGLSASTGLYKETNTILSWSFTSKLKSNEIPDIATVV
The nature of test [11]: compounds binding Alexa647 anti-His antibody – biochemical, small-molecule microarray, 635 nm fluorescence, artefact control for SMM control protein annotation, primary screen (AID 1128).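 Also: score merges feature fluorescence with signal-to-noise for each printed compound spot.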 The conditions noted are these: higher = more signal.
Test [12] relates to Human papillomavirus type 1a E7 protein (residues 1-88). Put plainly: HPV1a E7 small-molecule binders, primary screen, biochemical, small-molecule microarray, residues 1-88, 635 nm (AID 1129). The conditions noted are these: small-molecule microarray binding, fluorescence 635 nm; higher = more signal.
For test [13], the target named is Focal adhesion kinase 1 (Homo sapiens) (UniProt Q05397). Put plainly: PTK2 protein binding on printed compound slides – biochemical, small-molecule microarray, 635/667 nm fluorescence, BSA, DTT, primary screen (AID 1130).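 Also: composite of spot emission at 667 nm and signal to noise over triplicate slides.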 The conditions noted are these: 635 nm fluorescence, higher = more signal.
Sequence of Focal adhesion kinase 1 (Homo sapiens) (Q05397 whole entry, looked up): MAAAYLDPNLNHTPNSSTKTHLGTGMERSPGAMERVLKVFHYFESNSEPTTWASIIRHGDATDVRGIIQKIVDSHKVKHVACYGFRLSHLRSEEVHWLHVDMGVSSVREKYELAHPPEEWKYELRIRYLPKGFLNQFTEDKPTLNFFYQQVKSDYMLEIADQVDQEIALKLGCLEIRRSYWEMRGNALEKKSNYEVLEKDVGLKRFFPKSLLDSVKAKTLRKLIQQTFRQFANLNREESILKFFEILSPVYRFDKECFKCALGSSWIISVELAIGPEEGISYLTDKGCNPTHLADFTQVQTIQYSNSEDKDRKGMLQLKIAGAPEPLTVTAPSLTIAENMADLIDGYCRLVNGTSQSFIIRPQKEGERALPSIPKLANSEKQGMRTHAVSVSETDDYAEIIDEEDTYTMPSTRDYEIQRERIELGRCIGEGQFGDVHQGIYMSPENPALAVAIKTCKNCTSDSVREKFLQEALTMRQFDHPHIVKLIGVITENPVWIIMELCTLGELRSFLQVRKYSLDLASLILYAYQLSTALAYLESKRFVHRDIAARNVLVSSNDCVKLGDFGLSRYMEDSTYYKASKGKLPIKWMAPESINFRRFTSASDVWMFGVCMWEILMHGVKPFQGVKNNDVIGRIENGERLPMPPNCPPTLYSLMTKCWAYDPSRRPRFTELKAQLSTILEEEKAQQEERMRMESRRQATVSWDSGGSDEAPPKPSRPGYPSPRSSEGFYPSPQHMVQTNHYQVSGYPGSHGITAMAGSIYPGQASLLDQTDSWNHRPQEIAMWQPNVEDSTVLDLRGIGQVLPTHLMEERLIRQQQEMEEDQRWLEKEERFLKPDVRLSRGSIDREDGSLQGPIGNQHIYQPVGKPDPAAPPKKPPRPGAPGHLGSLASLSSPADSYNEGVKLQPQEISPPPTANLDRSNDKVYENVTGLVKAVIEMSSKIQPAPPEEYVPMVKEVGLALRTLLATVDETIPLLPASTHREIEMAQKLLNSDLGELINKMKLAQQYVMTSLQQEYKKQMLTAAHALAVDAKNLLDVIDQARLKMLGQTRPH
For test [14], the system named is Fibrinogen (Alexa647-labelled). The test is described as follows: Alexa647-fibrinogen binding to printed small molecules – biochemical, small-molecule microarray, 635/667 nm fluorescence, artefact control for SMM control-protein annotation, profiling panel (AID 1131).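 Also: z-score merges 667 nm fluorescence with per-spot signal-to-noise over triplicate slides.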 The conditions noted are these: fibrinogen-A647 binding fluorescence, higher = more signal.
Test [15] addresses Follistatin (Homo sapiens) (UniProt P19883). Put plainly: FST protein binding to printed compounds – biochemical, small-molecule microarray, 635/667 nm fluorescence, primary screen (AID 1132). The conditions noted are these: 635 nm fluorescence, higher = more signal.
Test [16] concerns the target Fibroblast growth factor 2 (Homo sapiens) (UniProt P09038). Put plainly: basic fibroblast growth factor binding to printed compounds – biochemical, small-molecule microarray, 635/667 nm fluorescence, primary screen (AID 1133). The conditions noted are these: FGF2, fluorescence 635/667, higher = more signal.
Test [17] in a line: JC-1 mitochondrial potential readout, lung cancer cells – cell-based, A549, JC-1 fluorescence, basal, 24 h, 100 nL, profiling panel (AID 1138).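 Also: A549 lung adenocarcinoma cells under basal conditions with no added stimulus; test concentration not given here.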 The conditions noted are these: higher = more signal.
The test system of test [18] is Lefty1. Put plainly: Lefty1 protein binding to printed compounds – biochemical, small-molecule microarray, 635/667 nm fluorescence, primary screen (AID 1139). The conditions noted are these: fluorescence 635/667, higher = more signal.
For test [19], the system named is wheat germ agglutinin (Triticum aestivum), Alexa647-labelled. The test is described as follows: Alexa647-WGA lectin binding to printed small molecules – biochemical, small-molecule microarray, 635/667 nm fluorescence, artefact control for SMM control-protein annotation, profiling panel (AID 1140).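 Also: score merges 667 nm feature emission with signal to noise over triplicate slides.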 The conditions noted are these: WGA-A647 binding, 635 nm fluorescence, higher = more signal.

For test [20], the target named is Luciferin 4-monooxygenase (Photinus pyralis) (UniProt P08659). The test is described as follows: inhibition of purified Photinus pyralis luciferase – biochemical, luminescence, purified enzyme, 2006 set, primary screen (AID 1141).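 Also: cell-free assay with purified firefly luciferase at 100 ng per well in PBS; test concentration not given here.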 The conditions noted are these: purified firefly luciferase, SteadyGlo luminescence, 30 min; higher = more signal, called active from +8 up or from −8 down.
Sequence of Luciferin 4-monooxygenase (Photinus pyralis) (P08659 whole entry, looked up): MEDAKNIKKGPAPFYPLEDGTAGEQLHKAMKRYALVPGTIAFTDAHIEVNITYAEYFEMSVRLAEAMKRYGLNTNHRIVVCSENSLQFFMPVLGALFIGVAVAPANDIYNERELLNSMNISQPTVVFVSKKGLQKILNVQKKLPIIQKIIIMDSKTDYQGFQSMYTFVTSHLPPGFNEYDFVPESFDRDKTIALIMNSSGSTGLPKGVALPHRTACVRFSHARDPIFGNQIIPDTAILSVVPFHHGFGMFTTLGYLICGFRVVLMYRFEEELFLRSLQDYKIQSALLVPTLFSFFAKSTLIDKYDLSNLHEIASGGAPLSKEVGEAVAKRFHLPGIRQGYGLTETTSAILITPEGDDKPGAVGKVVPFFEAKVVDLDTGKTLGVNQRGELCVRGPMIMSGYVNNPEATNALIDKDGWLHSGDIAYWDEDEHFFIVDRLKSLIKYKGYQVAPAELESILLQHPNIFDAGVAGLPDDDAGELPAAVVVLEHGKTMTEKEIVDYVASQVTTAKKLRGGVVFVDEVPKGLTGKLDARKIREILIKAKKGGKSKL

Active and inactive are the calls of the source.

Sequence of Follistatin (Homo sapiens) (P19883 whole entry, looked up): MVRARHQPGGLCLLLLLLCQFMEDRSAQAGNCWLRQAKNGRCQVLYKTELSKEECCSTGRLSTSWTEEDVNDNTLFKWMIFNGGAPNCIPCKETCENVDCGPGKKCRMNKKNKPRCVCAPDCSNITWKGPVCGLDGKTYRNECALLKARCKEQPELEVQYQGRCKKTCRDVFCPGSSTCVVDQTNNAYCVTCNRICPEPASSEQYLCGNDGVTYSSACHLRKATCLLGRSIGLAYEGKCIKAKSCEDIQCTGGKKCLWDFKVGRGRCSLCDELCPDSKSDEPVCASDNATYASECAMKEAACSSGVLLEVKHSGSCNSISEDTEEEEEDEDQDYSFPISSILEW
Sequence of Albumin (Bos taurus) (P02769 whole entry, looked up): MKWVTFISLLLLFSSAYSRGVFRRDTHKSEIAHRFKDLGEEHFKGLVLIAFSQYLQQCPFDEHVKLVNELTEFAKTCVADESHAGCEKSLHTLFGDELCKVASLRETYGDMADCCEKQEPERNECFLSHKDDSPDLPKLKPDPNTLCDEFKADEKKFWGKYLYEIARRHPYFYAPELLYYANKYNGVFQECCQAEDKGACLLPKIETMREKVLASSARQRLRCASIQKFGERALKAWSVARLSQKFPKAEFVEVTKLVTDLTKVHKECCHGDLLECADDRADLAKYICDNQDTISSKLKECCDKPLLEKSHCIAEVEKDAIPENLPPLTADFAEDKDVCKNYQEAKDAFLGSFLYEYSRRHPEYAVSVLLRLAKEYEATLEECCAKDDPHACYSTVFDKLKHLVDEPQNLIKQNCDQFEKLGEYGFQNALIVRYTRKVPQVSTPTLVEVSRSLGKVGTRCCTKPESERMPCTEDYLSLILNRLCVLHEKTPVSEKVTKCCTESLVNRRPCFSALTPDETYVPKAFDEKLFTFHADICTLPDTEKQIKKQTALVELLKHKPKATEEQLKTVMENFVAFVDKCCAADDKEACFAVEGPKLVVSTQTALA
Sequence of Fibroblast growth factor 2 (Homo sapiens) (P09038 whole entry, looked up): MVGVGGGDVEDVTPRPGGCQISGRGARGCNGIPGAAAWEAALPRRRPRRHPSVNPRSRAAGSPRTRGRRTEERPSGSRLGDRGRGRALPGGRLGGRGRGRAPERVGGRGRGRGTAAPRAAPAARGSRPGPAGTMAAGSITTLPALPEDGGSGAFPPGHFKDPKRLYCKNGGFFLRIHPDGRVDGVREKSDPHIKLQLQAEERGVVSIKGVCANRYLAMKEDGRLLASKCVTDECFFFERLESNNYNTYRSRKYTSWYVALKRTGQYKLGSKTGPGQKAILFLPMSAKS

Consider `N#Cc1ccc(NN2C(C(O)c3ccc(B(O)O)cc3)C=CC3CN(c4ccccc4)C(=O)C32)cc1` (stereo not given), for which the composite z-score was 0.813 in [1]; -0.128 in test [3]; -0.188 in test [4]; 0.852 in test [5]; 0.417 in test [6]; -0.247 in test [7]. The composite z-score in test [8] was 0.141; in [9], -0.412; in test [10] it was 0.133; in [11] it was 0.48; in test [12] it was -0.633; in test [13], -0.508. For the same molecule, the composite z-score in test [14] was 0.529; in [15], -0.0923; in test [16], -0.436; in test [18], -0.118; in test [19], 0.485. Moreover, the composite Z-score in test [2] is -0.254 (inactive). In addition, the z-score in [17] was -0.408; in test [20], -1.24 (inactive).

With `COc1cccc(C)c1NC(=O)O[C@H]1[C@H](OC(=O)Nc2ccc3c(c2)OCO3)[C@H](OC(=O)Nc2ccc3c(c2)OCO3)[C@@H](OC)O[C@@H]1CO`, the composite z-score in [1] is 0.428; in [3] it was 0.473; in [4], -0.101; in test [5] it was 0.3; in test [6], 1.43; in [7] it was 0.405. Further, the composite z-score worked out at 1.3 in test [8]; 0.0955 in [9]; 1.17 in test [10]; 1.61 in test [11]; 1.27 in test [12]; 0.197 in test [13]. For the same molecule, the composite z-score came out at 0.993 in test [14]; 1.3 in test [15]; 0.662 in test [16]; 0.802 in [18]; 0.7 in test [19]. In addition, the composite Z-score in test [2] was 0.645 (inactive). Moreover, the z-score in [17] is 0.123; in test [20] it was -6.86 (inactive).

Turning to `C=C(CCCC)C(=O)CC[C@@H](OC(C)=O)c1ccc(OCCO)cc1`, the composite z-score is -0.267 in [1]; 0.15 in [3]; -0.117 in [4]; 0.628 in [5]; 0.143 in test [6]; 1.21 in [7]. For the same molecule, the composite z-score in [8] was -0.135; in test [9], 0.523; in test [10], 0.397; in test [11] it was 1.51; in [12], -0.161; in test [13] it was -0.162. The composite z-score in test [14] is -0.134; in test [15] it was 1.46; in test [16], 1.4; in [18], 1.69; in test [19] it was -0.578. In [2], the composite Z-score was 3.19 (inactive). In addition, the z-score in [17] was -0.275; in [20], -1.4 (inactive).

Take `COc1cccc(C)c1NC(=O)O[C@H]1[C@H](OC(=O)Nc2ccccc2-c2ccccc2)[C@@H](OC(=O)Nc2ccccc2-c2ccccc2)[C@@H](OC)O[C@@H]1CO`: the composite z-score turned out to be 0.848 in test [1]; 0.668 in test [3]; 0.0151 in test [4]; 0.712 in test [5]; 1.44 in test [6]; 0.762 in test [7]. Besides, the composite z-score in test [8] worked out at 1.3; in [9], 0.0298; in test [10], 1.02; in test [11], 1; in [12] it was 1.25; in [13], 1.29. Further, the composite z-score stood at 1.02 in [14]; 1.27 in test [15]; 0.317 in [16]; 0.719 in test [18]; 0.55 in test [19]. For the same molecule, the composite Z-score in test [2] was 0.694 (inactive). Also, the z-score in [17] is -0.158; in test [20], -0.742 (inactive).

For the molecule `COCCOC(=O)N1C(=O)[C@@]2(c3cc(C#CCNC(N)=O)ccc31)[C@H](C(=O)Nc1nc3ccccc3s1)[C@H]1C(=O)O[C@H](c3ccccc3)[C@H](c3ccccc3)N1[C@@H]2c1ccc(O)cc1`, the composite z-score was -0.376 in test [1]; 0.0203 in [3]; -0.0094 in test [4]; 0.214 in test [5]; 0.734 in test [6]; 0.16 in test [7]. The composite z-score in test [8] is 1.02; in test [9] it was 0.306; in [10] it was 1.1; in test [11], 0.216; in test [12], 0.93; in test [13] it was 0.164. In addition, the composite z-score was 0.9 in [14]; 1.31 in test [15]; 0.802 in [16]; 0.392 in test [18]; 0.934 in [19]. The composite Z-score in test [2] is -0.263 (inactive). The z-score was -2.44 in test [17] and -0.518 (inactive) in test [20].

For the molecule `COCCOC(=O)N1C(=O)[C@@]2(c3cc(C#CCC(C(=O)OC)C(=O)OC)ccc31)[C@H](C(N)=O)[C@H]1C(=O)O[C@H](c3ccccc3)[C@H](c3ccccc3)N1[C@@H]2c1ccccc1OCCO`, the composite z-score in test [1] was 0.653; in test [3], -0.0565; in test [4] it was 0.201; in test [5], 0.593; in [6] it was 0.882; in test [7], -0.155. Besides, the composite z-score in test [8] stood at 1.32; in test [9], 1.1; in [10], 1.15; in test [11] it was 0.737; in test [12], 1.09; in test [13] it was 0.225. In addition, the composite z-score in [14] amounted to 0.927; in [15], 1.32; in test [16], 1.57; in test [18], 1.26; in test [19] it was 0.556. For the same molecule, the composite Z-score in test [2] was -0.145 (inactive). The z-score in [17] is -0.116; in [20], -0.617 (inactive).

For the molecule `CC(C)(C)OC(=O)N1[C@@H](C=C(Br)Br)COC1(C)C`, the composite z-score in [1] is -0.121; in [3], 0.0522; in [4], -0.104; in [5], -0.0481; in test [6], 0.259; in [7], 0.136. The composite z-score in test [8] is 0.839; in test [9] it was 0.644; in [10] it was 0.556; in [11] it was 0.286; in test [12] it was 0.974; in test [13] it was -0.0276. For the same molecule, the composite z-score is 0.592 in test [14]; 0.652 in [15]; 0.65 in test [16]; 0.519 in [18]; -0.0422 in test [19]. Moreover, the composite Z-score in [2] is 0.274 (inactive). Moreover, the z-score in test [17] is 0.206; in [20], -1.04 (inactive).

For the molecule `COC(=O)[C@@]1(Cc2ccc(F)cc2)[C@H]2c3cc(C(=O)N4CCCC4)n(CCc4c[nH]c5cc(F)ccc45)c3C[C@H]2CN1C(=O)c1ccccc1`, the composite z-score is 0.978 in [1]; 1.05 in test [3]; 0.488 in test [4]; 0.767 in test [5]; 2.76 in test [6]; 0.202 in test [7]. The composite z-score in test [8] was 1.33; in test [9] it was 0.212; in test [10], 1.03; in test [11] it was 1.43; in test [12], 1.26; in [13] it was 1.16. Moreover, the composite z-score turned out to be 0.999 in [14]; 1.13 in test [15]; 0.296 in test [16]; 0.293 in [18]; 0.832 in [19]. For the same molecule, the composite Z-score in [2] was 0.905 (inactive). The z-score in test [17] was 0.592; in test [20], 2.41 (inactive).
